An excerpt weighted towards active compounds, which were near 3.6% of everything screened.
FBPA Giardia inh: inhibitors of Giardia lamblia fructose-1,6-bisphosphate aldolase; Potency, µM (doses to about 59.6 µM), hits mostly inhibitors; AID 2451; purified Giardia FBPA; 290,000 compounds, 0.71% hits; note: nearly all actives have a fitted effect of over 55% in size
Target sequence (A8B2U2 whole entry, looked up): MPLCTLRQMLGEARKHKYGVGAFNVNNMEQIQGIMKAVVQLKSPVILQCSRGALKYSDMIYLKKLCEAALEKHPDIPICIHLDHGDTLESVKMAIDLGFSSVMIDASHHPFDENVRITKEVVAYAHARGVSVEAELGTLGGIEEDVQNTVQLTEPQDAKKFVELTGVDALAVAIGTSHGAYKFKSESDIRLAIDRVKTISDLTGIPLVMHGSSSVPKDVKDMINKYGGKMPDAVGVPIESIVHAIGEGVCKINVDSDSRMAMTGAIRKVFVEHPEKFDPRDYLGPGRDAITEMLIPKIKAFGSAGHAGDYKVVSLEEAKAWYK
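40 nM FBPA preincubated 10 min at RT with compound (up to 57.5 uM final), then substrate plus GAPDH/TPI/NAD/arsenate coupling and diaphorase/resazurin added. Fluorescence read after 20 min at RT, 525/598 nm.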
Sm TGR block: S. mansoni TGR enzyme inhibition; purified TGR, DTNB reduction, TNB absorbance 405 nm; Q962Y6; 360,000 compounds, 3% hits; Potency, µM (titrated, usually from 114 µM), most hits filed as inhibitors; note: nearly all actives have a fitted effect of over 60% in size
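TGR 20 nM + NADPH 100 uM (dispensed conc.), cpd preinc 15 min RT; start with NADPH (500 uM addition) then DTNB (15 mM addition). Kinetic TNB absorbance, 405 nm filter. Four-parameter Hill fit across titration.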
AmpC inh detg: blocks E. coli AmpC beta-lactamase in detergent assay. AmpC hydrolysis of nitrocefin, absorbance 480 nm, 0.01% Triton. Potency, µM (top dose mostly 114 µM), actives largely listed as inhibitors. 370,000 compounds, 0.041% hits; note: nearly all actives have a fitted effect of over 25% in size
Target sequence (P00811 whole entry, looked up): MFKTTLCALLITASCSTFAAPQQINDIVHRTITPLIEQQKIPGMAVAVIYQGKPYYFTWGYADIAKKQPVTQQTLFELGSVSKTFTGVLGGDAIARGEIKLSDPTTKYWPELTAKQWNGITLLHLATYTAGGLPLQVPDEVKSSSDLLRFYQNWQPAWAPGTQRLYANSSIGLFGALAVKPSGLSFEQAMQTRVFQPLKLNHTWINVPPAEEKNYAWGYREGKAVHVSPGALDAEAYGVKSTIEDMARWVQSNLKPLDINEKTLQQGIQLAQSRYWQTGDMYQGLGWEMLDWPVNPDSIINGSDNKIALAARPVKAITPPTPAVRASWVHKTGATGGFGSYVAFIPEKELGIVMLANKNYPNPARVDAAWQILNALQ
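20 mM phosphate pH 7.0 + 0.01% (detergent screen) or 0.0001% Triton X-100; 5.3 nM AmpC reagent; cpd preinc 15 min RT; nitrocefin (800 uM stock) to start; A480 q20 s × 4 min; Activity was normalised to no-enzyme and no-compound control wells.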
AmpC inh no detg: blocks E. coli AmpC beta-lactamase in detergent-free assay; 330,000 compounds, 0.52% hits; AID 485341; Potency, µM (titrated, usually from 57.1 µM), most hits filed as inhibitors; AmpC nitrocefin hydrolysis, absorbance 480 nm, 0.0001% Triton; note: nearly all actives have a fitted effect of over 20% in size
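20 mM phosphate pH 7.0 + 0.01% (detergent screen) or 0.0001% Triton X-100; 5.3 nM AmpC reagent; cpd preinc 15 min RT; nitrocefin (800 uM stock) to start; A480 q20 s × 4 min; Activity was normalised to no-enzyme and no-compound control wells.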
Each line names hits and unclear results; the compound was inactive in the other large screens. Calls come from the whole dose curve; as a rule, active = well fitted curve in the direction sought with a large enough effect; inconclusive = small, poorly fitted or top-dose-only effect, or another doubt; inactive = no such curve, though single readings can be large; an effect the other way counts as inactive or inconclusive.

CCC(Sc1nnc(-c2ccc(F)cc2)c(-c2ccc(F)cc2)n1)C(=O)NC1CCCC1 (stereo not given)	none (no result: FBPA Giardia inh, AmpC inh no detg)
CC1(C)SC2C(NC(=O)C(C(=O)O)c3ccccc3)C(=O)N2C1C(=O)O (stereo not given)	none (no result: Sm TGR block, AmpC inh detg, AmpC inh no detg)
Cc1cc(C)cc(NC(=O)CN(C)S(=O)(=O)c2ccc3c(c2)CCC(=O)N3)c1	none (no result: FBPA Giardia inh, AmpC inh no detg)
N#CCCN(Cc1cccs1)C(=O)c1ccc(Cl)cc1	none
CCOC(=O)C1C2C=CC3(CN(Cc4cccs4)C(=O)C13)O2 (stereo not given)	none
COc1ccc(CCN(C)CCC(=O)Nc2cc(C)ccc2C)cc1OC	none
Cc1ccc(/C([O-])=C(/C(=S)NCc2ccco2)[n+]2ccccc2)cc1	Sm TGR block inconclusive, AmpC inh detg inconclusive
COc1ccc(NC(=O)CN(C)C(=O)c2cc(-c3ccco3)nc3ccccc23)cc1	Sm TGR block 5µM (no result: FBPA Giardia inh)
COc1cc(/C=C/C(=O)Nc2ccc(OC)c(S(=O)(=O)N3CCOCC3)c2)ccc1OC(F)F	none (no result: FBPA Giardia inh, Sm TGR block, AmpC inh detg)
O=C(CCNC(=O)c1ccccc1)N=Nc1c(O)[nH]c2ccccc12	none
O=C1C(Cl)=C(NS(=O)(=O)c2ccc([N+](=O)[O-])cc2)C(=O)c2ccccc21	Sm TGR block 0.89µM, AmpC inh detg inconclusive
COc1ccc(CS(=O)(=O)/C(Cl)=C(/Cl)C(=O)Nc2ccc(OC)nc2)cc1	Sm TGR block 10µM
Cc1oc(-c2cccs2)nc1CS(=O)CC(=O)NCCc1ccccc1 (stereo not given)	Sm TGR block 10µM
O=C(Cn1ncc(Cl)c(Cl)c1=O)NCC1CCCCC1	Sm TGR block 35µM
COc1ccc(S(=O)(=O)NCCc2cn3ccsc3n2)cc1OC	Sm TGR block 39.8µM (no result: FBPA Giardia inh, AmpC inh no detg)
CSc1nnc(CCCCCCCCc2nnc(SC)o2)o1	none
CCOc1ccccc1C(=O)Nc1ccc(NC(=O)c2ccccc2)cc1	none
Cc1ccc(N(C(=O)CNC(=O)c2ccco2)C(C(=O)NC2CCCCC2)c2cccnc2)cc1C (stereo not given)	none
NC(=O)COC(=O)c1cc(-c2ccco2)nc2ccccc12	Sm TGR block 3.2µM
O=C(N/N=C/c1cccc(F)c1)c1cc(-c2ccco2)nc2ccccc12	Sm TGR block inconclusive
CC1CC=CC2C1C(=O)N(Cc1ccccc1)C2c1ccc(F)c(-c2ccc(N(C)C)cc2)c1 (stereo not given)	none (no result: Sm TGR block, AmpC inh detg, AmpC inh no detg)
Cn1c(=O)c(N)c2c3c(c(Br)ccc31)C(=O)c1ccccc1-2	Sm TGR block 13µM
Cn1c(=O)c2ncn(CC(=O)O)c2n(C)c1=O	none
COc1ccc(-n2ccc(-c3nn(-c4cccc(C(F)(F)F)c4)ccc3=O)n2)cc1	none
COc1ccc(-c2cc(-c3cc(OC)ccc3O)[nH]n2)cc1	AmpC inh detg inconclusive
COc1cc(CN2CCN(C(=O)c3cccc4ccccc34)CC2)cc(OC)c1O	FBPA Giardia inh inconclusive, Sm TGR block 6.3µM
CCN1C(=O)/C(=C/c2ccc(N3CCCC3)cc2)NC1=S	AmpC inh no detg 28µM
O=C1C(Cl)=C(N2CCCCC2)C(=O)C(Cl)=C1c1cnc(N2CCCCC2)s1	FBPA Giardia inh 7.06µM, Sm TGR block 0.251µM
Cc1ccc(CC2CC(=O)N(Cc3ccco3)C2=O)cc1 (stereo not given)	Sm TGR block 12.6µM
Cc1nc(NC(=O)CCl)sc1C(=O)N(C)C	Sm TGR block 15.8µM
COc1cccc(OCc2cc(C(=O)N(C)CCC3CCCCO3)no2)c1 (stereo not given)	AmpC inh detg inconclusive (no result: FBPA Giardia inh)
COc1ccc(NC(=O)C(=O)NCCc2csc(-c3ccc(Cl)cc3)n2)cc1	none (no result: FBPA Giardia inh, AmpC inh no detg)
CCn1ncc(CNC(=O)CCCSc2nc(-c3ccco3)cc(C(F)(F)F)n2)c1C	Sm TGR block 40µM
CCOc1ccccc1N(C)C(=O)CCS(=O)(=O)c1ccc2c(c1)NC(=O)C(C)S2 (stereo not given)	Sm TGR block 35µM (no result: FBPA Giardia inh)
Nc1c(S(=O)(=O)c2ccccc2)c2nc3ccccc3nc2n1CCN1CCOCC1	none
Cc1ccc(C(O)(CCN2CCCCC2)c2ccccc2)cc1 (stereo not given)	Sm TGR block 11µM
c1cnc2nc(-c3ccc4c(c3)OCO4)cn2c1	none
Nn1cnc2scc(-c3ccco3)c2c1=O	Sm TGR block 35.5µM
Cc1ccc(C)c(N2CCN(CCCNC(=O)Cn3cc4c(n3)CCCCC4)CC2)c1	AmpC inh no detg inconclusive
O=C(c1cccs1)N1N=C(c2ccccc2)CC1c1ccccc1O (stereo not given)	AmpC inh no detg 16µM
COc1cccc(NC(=O)CN(C)C(=O)c2cc(-c3ccccc3)nc3ccccc23)c1	none (no result: FBPA Giardia inh)
S=C(NNc1ccc2ccccc2c1)NC1CCCCC1	AmpC inh no detg inconclusive
CCc1cc2c(=O)n(Cc3ccco3)c(SCC(=O)N(C)C3CCS(=O)(=O)C3)nc2s1 (stereo not given)	Sm TGR block 32µM
COc1ccc(S(=O)(=O)NCc2cccnc2)cc1C(=O)Nc1ccccc1	none
Cn1cnnc1SCC(=O)N1N=C2/C(=C/c3ccco3)CCCC2C1c1ccco1 (stereo not given)	Sm TGR block 45µM
O=C(Cn1ncc(Cl)c(Cl)c1=O)NC1CCCCC1	Sm TGR block 25µM (no result: FBPA Giardia inh)
Cc1ccc(S(=O)(=O)NNC(=O)c2ccc(F)cc2)cc1	none
O=C(CSc1nnc(-c2ccccc2)c(-c2ccccc2)n1)NCc1ccco1	Sm TGR block 40µM
Cc1nc2nc(NC(=O)c3ccc(F)cc3)[nH]n2c(=O)c1Cc1ccccc1	none (no result: FBPA Giardia inh, AmpC inh no detg)
COc1ccc(Cl)cc1C(=O)NNC(=O)c1[nH]c(C)c(C(C)=O)c1C	AmpC inh no detg 10µM (no result: FBPA Giardia inh, Sm TGR block, AmpC inh detg)
COc1ccc(-c2cc(C(F)(F)F)nc(S(C)(=O)=O)n2)cc1	Sm TGR block 25µM
CCOc1cc(C2C(C(=O)OC)=C(C)N=C3SC(C)C(=O)N32)ccc1OC(C)=O (stereo not given)	none
CCc1ccccc1NC(=O)CCCSc1nc(-c2ccco2)cc(C(F)(F)F)n1	none (no result: FBPA Giardia inh, AmpC inh no detg)
O=C(NCC(c1ccco1)S(=O)(=O)c1cccs1)c1ccccc1 (stereo not given)	Sm TGR block 0.32µM (no result: FBPA Giardia inh, AmpC inh no detg)
CCOc1ccc2c(c1)/C(=C(\C(Cl)=C(Cl)Cl)[N+](=O)[O-])N2	Sm TGR block 5.62µM
Cn1cnnc1SCC(=O)N1N=C(c2ccc(Cl)cc2)CC1c1ccco1 (stereo not given)	Sm TGR block 32µM
CC(C)(C)c1ccc(C(=O)NCC(c2cccs2)S(=O)(=O)c2cccs2)cc1 (stereo not given)	Sm TGR block 35µM (no result: FBPA Giardia inh, AmpC inh no detg)
CC(/C=N/NC(=O)Cn1cnc2c1c(=O)n(C)c(=O)n2C)=C\c1ccco1	FBPA Giardia inh inconclusive, Sm TGR block 25µM

Compound activity as filed in PubChem.
